Compounds with a hit are over-represented: about 5.7% of the library has one in this group of screens.
NPSR antag: blocks cAMP signaling of the human neuropeptide S receptor; Q6W5P4; 220,000 compounds, 1% hits; CHO-NPSR cells, cAMP TR-FRET, antagonist mode; AID 1461; Potency, µM (highest dose often 38.3 µM), inactives show at the highest dose activity change, negative = inhibition, most hits filed as inhibitors; note: nearly all actives have a fitted effect of over 50% in size
VP16 counter: Gal4-VP16 reporter inhibition counter-screen. Drosophila S2 Gal4-VP16 UAS-luciferase, luminescence, 20 h. Potency, µM (top dose mostly 53.6 µM), inactives show at the top dose activity, negative = inhibition, most hits filed as inhibitors. 310,000 compounds, 3.5% hits;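 note: Gal4-VP16 expression switched on by copper sulfate through the metallothionein promoter; nearly all actives have a fitted effect of over 50% in size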
RORgamma inh: ROR gamma (mouse) transcription inhibition; P51450; 310,000 compounds, 5.4% hits; Drosophila S2 Gal4-RORgamma UAS-luciferase reporter, 20 h; Potency, µM (series often up to 53.6 µM), for the others: top-dose activity change, negative = inhibition, hits mostly inhibitors; AID 2551; note: nearly all actives have a fitted effect of over 60% in size
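A Gal4/UAS one-hybrid system in insect cells: metallothionein-promoter Gal4–ROR gamma fusion plus Photinus luciferase reporter. Copper sulfate 700 uM final, 20 hr ambient incubation, luminescent detection after 10 min with reagent.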
B2AR arrestin: agonists driving beta-arrestin recruitment to human beta2-adrenergic receptor. P07550. beta-arrestin recruitment to beta2AR, cell-based reporter. Potency, µM (titrated, usually from 46.1 µM), inactives show top-dose activation, most hits filed as activators. 330,000 compounds, 0.02% hits;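 note: 0% = DMSO controls and full agonism = EC100 isoproterenol or metaproterenol; nearly all actives have a fitted effect of over 65% in size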
Target sequence (P07550 whole entry, looked up): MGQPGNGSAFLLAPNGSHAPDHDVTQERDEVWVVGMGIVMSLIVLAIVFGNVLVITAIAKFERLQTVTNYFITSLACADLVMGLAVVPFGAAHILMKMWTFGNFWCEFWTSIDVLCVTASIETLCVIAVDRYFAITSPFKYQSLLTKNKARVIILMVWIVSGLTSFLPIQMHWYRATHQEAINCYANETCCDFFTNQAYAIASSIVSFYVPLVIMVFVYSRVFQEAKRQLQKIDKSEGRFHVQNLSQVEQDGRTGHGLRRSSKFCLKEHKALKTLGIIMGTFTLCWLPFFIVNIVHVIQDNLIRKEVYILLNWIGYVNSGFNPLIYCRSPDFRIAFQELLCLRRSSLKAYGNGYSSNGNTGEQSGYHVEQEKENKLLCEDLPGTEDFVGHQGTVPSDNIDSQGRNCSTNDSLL
An asterisk follows results filed as active; u = inconclusive; x = no result given; [ ] = remark or other dose. Calls come from the whole dose curve; as a rule, active = well fitted curve in the direction sought with a large enough effect; inconclusive = small, poorly fitted or top-dose-only effect, or another doubt; inactive = no such curve, though single readings can be large; an effect the other way counts as inactive or inconclusive. Unless noted, % is set by controls: 0 for no effect and ±100 for the full control effect; potency is the fitted concentration of half-maximal effect.

SMILES | NPSR antag | VP16 counter | RORgamma inh | B2AR arrestin
Cc1ccc(C)c(C(=O)CN2C(=O)c3ccccc3C2=O)c1 | x | -11.7% | -2.3% | 0.4%
COc1ccc(CCNC(=O)COC(=O)CCC(=O)c2ccc(F)cc2)cc1OC | 8.2% | 1.5% | 2.0% | 0.0%
Cc1csc(NC(=O)CSCC(=O)O)c1-c1nc2ccccc2s1 | u | 8.91µM* | -42.3% | -0.4%
O=C(Nc1ccc(N2CCOCC2)cc1)c1ccc([N+](=O)[O-])cc1 | 3.4% | -17.2% | 11.0% | -1.0%
Cc1ccc(S(=O)(=O)NCl)cc1 | x | -2.6% | 0.0% | x
CCn1c2ccccc2c2n[nH]c(=S)nc21 | x | 8.91µM* | 3.98µM* | 0.1%
CC1CCN(CCOc2ccc(OCc3ccccc3)cc2)CC1 | 8.6% | -4.1% | 24.8% | -0.2%
Cc1cccc(C(=O)NC(=S)NNC(=O)c2ccccc2Cl)c1 | -12.4% | u | 4.47µM* | -0.1%
O=c1c2cc(N3CCOCC3)ccc2[nH]c(=S)n1Cc1ccco1 | -19.4%[46.1 µM] | u | 14.1µM* | 1.0%
Cn1cc(Br)c(C(=O)NNC(=O)Nc2ccccc2C(F)(F)F)n1 | 7.0% | -8.2% | 11.2% | 0.2%
O=C(/C=C/c1ccco1)Nc1nc(-c2ccccn2)cs1 | -26.1% | 11.2µM* | 2.82µM* | 0.6%
NNC(=O)COc1ccc(-c2n[nH]c(C(F)(F)F)c2-c2ccc(Br)cc2)c(O)c1 | -8.8% | u | u | -0.2%
COC(=O)[C@@]1(Cc2ccccc2-c2ccco2)C=C[C@H](C)[C@@H](c2ccccc2)N1C(=O)C(F)(F)F | x | 0.0% | u | x
CC(=O)Nc1ccc(OC(=O)c2ccc(Br)c([N+](=O)[O-])c2)cc1 | -11.7% | u | u | -0.4%
Cn1c(-c2sc3cc(C(F)(F)F)cnc3c2-c2cccs2)n[nH]c1=S | 44.3% | -6.7% | 2.82µM* | -0.2%
CCCn1c(CN2CCN(C)CC2)nc2ccccc21 | -11.9%[46.1 µM] | 4.8% | 1.5% | -0.1%
COc1ccc(NC(=S)N2CCC(Cc3ccccc3)CC2)cc1 | x | u | 8.91µM* | 0.5%
O=C1N/C(=C/c2ccc(N3CCOCC3)o2)C(=O)N1c1ccccc1 | -37.3% | 1.58µM* | 5.62µM* | -1.0%
CC1=NN(c2ccccc2)C(=O)C1N=Nc1cccc(O)c1 (stereo unspecified) | x | u | u | 0.0%
COc1cc(C(=O)Cc2nc3ccccc3n2C)cc(OC)c1OC | x | 12.6µM* | 6.31µM* | 0.0%
Oc1c(Cl)cc(Cl)c2cccnc12 | -30.5% | u | 0.0794µM* | 3.6%
COc1cccc(C(=O)Oc2c(Br)cc(Br)cc2/C=N/NC(=O)c2cc(C)[nH]n2)c1 | 11.2% | 22.4µM* | -16.1% | 0.0%
CCC(Cl)CC(Cl)C(Cl)C(Cl)C(Cl)C(C)Cl (stereo unspecified) | x | 21.5% | 3.0% | x
Cc1ccc(NS(=O)(=O)c2cc(Br)cnc2N)c(Cl)c1 | x | -8.6% | -0.8% | -0.1%
COc1cccc(/C=N/Nc2nc3ccccc3n3cnnc23)c1O | -25.6%[46.1 µM] | u | u | -0.1%
SMILES | NPSR antag | VP16 counter | RORgamma inh | B2AR arrestin
CCN1c2ccccc2-c2nc3ccccc3n2C1c1ccco1 (stereo unspecified) | u | u | 15.8µM* | 0.4%
COc1ccccc1C(=O)NC(=S)Nc1ccccc1N1CCCC1 | x | u | 10µM* | -1.2%
CC[C@H](C)[C@H](NC(=O)[C@H](Cc1ccccc1)NC(=O)[C@H](CC(C)C)NC(=O)[C@H](CCSC)NC(=O)[C@H](CCC(=O)O)NC(=O)[C@H](CCC(=O)O)NC(=O)[C@H](CC(=O)O)NC(=O)[C@H](CO)NC(=O)[C@@H]1CCCN1C(=O)[C@H](CCCCN)NC(=O)[C@@H](N)[C@@H](C)O)C(=O)N[C@@H](Cc1ccc(O)cc1)C(=O)NCC(=O)N[C@@H](Cc1cnc[nH]1)C(=O)N[C@@H](Cc1ccc(O)cc1)C(=O)N[C@@H](CCCCN)C(=O)N[C@@H](CCC(N)=O)C(=O)N[C@@H](C)C(=O)N[C@H](C(=O)N[C@H](C(=O)NCC(=O)N[C@@H](CC(=O)O)C(=O)N[C@H](C(=O)N[C@@H](CC(N)=O)C(=O)N[C@H](C(=O)N[C@@H](CCC(=O)O)C(=O)N[C@@H](CCCNC(=N)N)C(=O)N1CCC[C@H]1C(=O)NCC(=O)N[C@@H](CCSC)C(=O)N[C@@H](CC(C)C)C(=O)N[C@@H](CC(=O)O)C(=O)N[C@@H](Cc1ccccc1)C(=O)N[C@H](C(=O)O)[C@@H](C)O)[C@@H](C)O)[C@@H](C)CC)C(C)C)[C@@H](C)O | x | 5.2% | 1.5% | x
CC1CCC2C(=O)N3C(CCC(C)C3c3ccc(-c4ccco4)cc3)C(=O)N2C1c1ccc(-c2ccco2)cc1 (stereo unspecified) | x | 5.3%[10 µM] | 3.8%[10 µM] | x
Cc1ccc(F)cc1-c1ccc(C(=O)N=C(N)N)o1 | x | -2.0% | -43.5% | x
O=c1c(-c2ccccc2)nc2cnc(N3CCOCC3)nc2n1Cc1cccs1 | x | 9.4% | 4.1% | x
Cc1nc2cc(N3CCCCC3)c(NC(=O)c3ccncc3)cc2c(=O)n1Cc1ccc(Cl)cc1 | -5.5%[46.1 µM] | -2.6% | 21.1% | 0.7%
Cn1nnnc1SCC(=O)Nc1ccccn1 | -1.2%[46.1 µM] | 13.6% | 5.9% | -1.1%
CNc1ccnc(-c2cccc(NS(C)(=O)=O)c2)n1 | x | -0.5% | 8.4% | x
COc1ccccc1-n1cc(-c2ccccc2)[nH]c1=S | x | 20µM* | 3.98µM* | 0.6%
Cc1ccc(S(=O)(=O)Cc2cc(F)c([N+](=O)[O-])cc2[N+](=O)[O-])cc1 | x | 6.31µM* | -41.1% | 0.1%
CCn1c(/C=C/c2ccccc2)nc2ccccc21 | -19.0%[46.1 µM] | u | 15.8µM* | 0.1%
COc1ccc2nc(NC(=O)c3ccccc3F)sc2c1 | x | u | u | -0.3%
COC(=O)c1ccc(NC(=S)NC2CCc3ccccc32)cc1 (stereo unspecified) | 16.0% | u | 7.94µM* | 0.6%
CC(O)c1cccc2cc(C(O)CNC(C)(C)C)oc12 (stereo unspecified) | x | 1.5% | 0.7% | x
O=C(NCc1cccc(Cl)c1)C1CCC(=O)N(CCN2CCOCC2)C1 (stereo unspecified) | x | -1.8% | -25.5% | -0.2%
CC1=C(C(=O)N(C)C)C(c2cccc(Cl)c2)NC(=O)N1 (stereo unspecified) | 0.1%[46.1 µM] | -2.0% | 11.2µM* | 0.2%
CC(C)(C)c1ccc(OC(=O)Nc2ccc(O)c(C(=O)O)c2)cc1 | -13.1% | 1.26µM* | u | -0.8%
COC(=O)[C@@H]1[C@@H]2C[C@H]3c4[nH]c5ccccc5c4CCN3C[C@@H]2CC[C@@H]1O | x | -9.9% | -1.3%[10 µM] | x
CCOc1ccccc1C(=O)N/N=C/c1cccc2cccnc12 | -16.6%[46.1 µM] | u | 5.01µM* | -0.3%
Cn1c(SCc2ccccc2F)nnc1-c1ccccn1 | 23.7% | 3.7% | 0.5% | 0.2%
CN(/N=C/c1ccc2c(c1)OCO2)c1ccccc1 | 5.8% | 17.8µM* | -44.0% | -0.4%
c1cnc(Sc2ccc3nnnn3n2)nc1 | 14.8% | 11.9% | 3.6% | -0.1%
COc1cccc(OC)c1C(=O)NC(=S)N1CCCCC1c1cccnc1 (stereo unspecified) | x | -16.8% | 22.4µM* | -0.6%
O=[N+]([O-])c1cc(Cl)cc(/C=N/Nc2nc3ccccc3s2)c1O | 20.5% | 2.24µM* | 0.891µM* | 3.0%
SMILES | NPSR antag | VP16 counter | RORgamma inh | B2AR arrestin
O=C(N/N=C1/CCSC1)c1cc(Br)ccc1O | -6.9% | -11.2%[10 µM] | 7.94µM* | -0.1%
CC1(C)CN(c2cccc(Br)c2)C1=O | 13.8% | 0.6% | 13.9% | 0.0%
N#CCCN1CCN(Cc2ccccc2)CCC1=O | x | -1.7% | -8.3% | -0.6%
CC1CCCN(CCC(=O)c2ccc(Br)cc2)C1 (stereo unspecified) | -5.7%[46.1 µM] | 20µM* | u | -0.1%
Cc1cc(C)cc([N+](=O)[O-])c1 | x | 4.5% | 1.2% | x
O=C(CSC(=S)N1CCN(c2ccccc2)CC1)Nc1nc(-c2ccccc2)c(-c2ccccc2)o1 | -1.9% | -6.8% | 10µM* | -0.5%

Screens: PubChem BioAssay, National Center for Advancing Translational Sciences (NCATS)
